# Source: PubChem BioAssay (Tox21)
# Results filed as inconclusive are left out. A call without a number means that no potency is given here. The source holds several records for some structures; these can differ, active in one and inactive in another. The source made the active and inactive calls. Unless noted, calls follow the shape of the dose curve; as a rule, active = well fitted curve in the direction sought with a large enough effect in the repeat runs; inconclusive = weak or mixed curves; inactive = no such curve, though single readings can be large; an effect the other way counts as inactive or inconclusive.
# Assays:
# [1] = qHTS assay to identify small molecule antagonists of the androgen receptor (AR) signaling pathway using the MDA cell line in the presence of 0.5 nM R1881 - cell viability counter screen (AID 1259242); also: nearly all actives have a fitted effect of over 45% in size; also: potency is read from the fitted curve at half-maximal effect
# Summary of the method: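 Viability of MDA-kb2 cells was multiplexed with the luciferase AR readout; after 16 hr with compounds and R1881 at 0.5 nM final, CellTiter-Fluor fluorescence was recorded.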
# [2] = target: Estrogen receptor (Homo sapiens) (UniProt P03372); experiment: qHTS assay to identify small molecule antagonists of the estrogen receptor alpha (ER-alpha) signaling pathway using the BG1 cell line in the presence of 0.1 nM 17-beta-estradiol (AID 1259244); also: nearly all actives have a fitted effect of over 50% in size; also: potency is read from the fitted curve at half-maximal effect
# Summary of the method: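 Estradiol at 0.1 nM (final) stimulates the endogenous ER-alpha of VM7Luc4E2 cells carrying an ERE-driven luciferase; compounds are co-incubated 22 h at 37C and luciferase output quantified by luminescence.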
# [3] = qHTS assay to identify small molecule HDAC inhibitors (AID 1259364);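 also: wild-type HCT-116 cells with endogenous class I/II HDAC activity; top concentration of the series differs between compounds; nearly all actives have a fitted effect of over 45% in size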
# Summary of the method: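 Read-out: luminescence of HDAC-Glo I/II reagent, 30 min RT, reflecting class I/II deacetylase activity in whole HCT-116 cells pre-exposed 2 h to DMSO-dissolved compounds.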
# [4] = qHTS assay to identify small molecule HDAC inhibitors - cell viability counter screen (AID 1259365); also: series mostly up to about 92 µM; nearly all actives have a fitted effect of over 50% in size
# Summary of the method: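 After overnight seeding at 1,500 cells per well, wild-type HCT-116 cultures took up compounds in DMSO for 2hr at 37 C. Viable cell content came from luminescence with CellTiter-Glo.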
# [5] = qHTS assay to identify small molecule agonists of the sonic hedgehog signaling (Shh) pathway - cell viability counter screen (AID 1259366); also: nearly all actives have a fitted effect of over 50% in size
# Summary of the method: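 Same-well cytotoxicity read. Gli1-Luc reporter 3T3 cells; compounds 24hr, 37C/5% CO2; CellTiter-Fluor fluorescence.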
# [6] = qHTS assay to identify small molecule antagonists of the sonic hedgehog signaling (Shh) pathway - cell viability counter screen (AID 1259367); also: nearly all actives have a fitted effect of over 55% in size
# Summary of the method: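 Cells: 3T3 Gli1-Luc, 2,000/well, 4 hr pre-incubation. Compounds in DMSO, then conditioned medium. Incubation 24 hr, 37C, 5% CO2. CellTiter-Fluor at 23 hr, 1 hr, fluorescence.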
# [7] = qHTS assay to identify small molecule agonists of the sonic hedgehog signaling (Shh) pathway (AID 1259368; calls by dose curve;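 also: NIH/3T3-derived 3T3Gli1-Luc cells carrying a stable Gli1-driven firefly luciferase reporter; series mostly up to about 92 µM; nearly all actives have a fitted effect of over 15% in size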)
# Summary of the method: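 A Gli1 transcriptional response element controlled firefly luciferase in 3T3Gli1-Luc cells. Compounds and a positive control were added 4 hr after plating, and cells were incubated a further 24 hr at 37 C before luminescence detection.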
# [8] = qHTS assay to identify small molecule antagonists of the sonic hedgehog signaling (Shh) pathway (AID 1259369; calls by dose curve; also: nearly all actives have a fitted effect of over 45% in size; also: potency is read from the fitted curve at half-maximal effect)
# Summary of the method: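 For antagonist detection, the reporter line received test compounds together with conditioned medium, incubated 24hr at 37 C, 5% CO2, then luminescence was recorded following 30min room-temperature luciferase reagent incubation.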
# [9] = target: Estrogen receptor beta (Homo sapiens) (UniProt Q92731); experiment: qHTS assay to identify small molecule agonists of the estrogen receptor beta (ER-beta) signaling pathway (AID 1259377; active = well fitted activation curve with a large enough effect in the signal ratio in the repeat runs, not every such curve was filed as active; the % refers to the signal ratio)
# Summary of the method: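 Read-out: beta-lactamase FRET fluorescence. Cell line: ER-beta-UAS-bla HEK293T in 2% charcoal-stripped FBS. Exposure: 16 hr at 37C. Substrate step: 2 h at room temperature.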
# [10] = qHTS assay to identify small molecule agonists of the androgen receptor (AR) signaling pathway in the presence of an antagonist - cell viability counter screen (AID 1259379); also: nearly all actives have a fitted effect of over 25% in size; also: potency is read from the fitted curve at half-maximal effect;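 as to activity change, negative = cytotoxicity: MDA-kb2 human breast cancer cells carrying an MMTV luciferase reporter; series mostly up to about 92 µM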
# Summary of the method: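 Seed MDA-kb2 at 3,000 cells/well; incubate 5 hr, 37C, 0% CO2. Add nilutamide to 3.0uM final, then pin compounds at 15 concentrations. Incubate 16 hr. Add CellTiter-Fluor at 15 hr, read fluorescence after 1 hr.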
# [11] = qHTS assay to identify small molecule agonists of the estrogen receptor beta (ER-beta) signaling pathway - cell viability counter screen (AID 1259380); also: nearly all actives have a fitted effect of over 30% in size
# Summary of the method: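 CellTiter-Glo read, 30 min RT, same wells as bla assay; cells ER-beta-UAS-bla HEK293T; 16 hr compound, 37C; medium 2% charcoal-stripped FBS.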
# [12] = qHTS assay to identify small molecule antagonists of the estrogen receptor beta (ER-beta) signaling pathway - cell viability counter screen (AID 1259382);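 also: HEK293T cells carrying ER-beta-UAS-bla reporter stimulated with estradiol; series mostly up to about 92 µM; nearly all actives have a fitted effect of over 55% in size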
# Summary of the method: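 In this multiplexed counter screen, cells were seeded at 2,000 per well in medium with 2% charcoal-stripped FBS and incubated 6 hr before compound and 1nM final E2 were added. Sixteen hours later, ATP-based luminescence reported viability.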
# [13] = target: Estrogen receptor (Homo sapiens) (UniProt P03372); experiment: qHTS assay to identify small molecule agonists of the estrogen receptor alpha (ER-alpha) signaling pathway in the presence of an antagonist (AID 1259383; calls by dose curve; also: top concentration of the series differs between compounds; nearly all actives have a fitted effect of over 15% in size)
# Summary of the method: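 Stably transfected VM7Luc4E2 reporter cells, kept 5 days in charcoal-stripped serum, received ICI-182,780 at 10.0nM final before compound addition. Following 22hr incubation at 37C and 5% CO2, luciferase signal was read by luminescence.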
# [14] = qHTS assay to identify small molecule agonists or antagonists of the thyroid stimulating hormone receptor (TSHR) signaling pathway - wild type cell line counter screen (AID 1259384; calls by dose curve)
# Summary of the method: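 Counter screen in untransfected Hek293: compounds (15-point titration, triplicate) plus phosphodiesterase inhibitor Ro20-1724 added after 18 h plating; 30 min RT. Intracellular cAMP via competitive d2/cryptate immunoassay, 1 h incubation.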
# [15] = target: Thyrotropin receptor (Homo sapiens) (UniProt P16473); experiment: qHTS assay to identify small molecule antagonists of the thyroid stimulating hormone receptor (TSHR) signaling pathway (AID 1259385; calls by dose curve; also: nearly all actives have a fitted effect of over 20% in size)
# Summary of the method: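 Antagonist mode: compound-treated TSHR-expressing HEK293 cells were stimulated with 1.5 ng/mL TSH (final) in presence of Ro20-1724 for 30 min at RT. HTRF cAMP detection after 1 h; each compound tested at 15 concentrations, triplicate.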
# [16] = qHTS assay to identify small molecule agonists of the estrogen receptor alpha (ER-alpha) signaling pathway in the presence of an antagonist - cell viability counter screen (AID 1259386);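 also: cells exposed to compounds for 22 h at 37 °C before the viability read; nearly all actives have a fitted effect of over 30% in size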; also: potency is read from the fitted curve at half-maximal effect; as to activity change, negative = cytotoxicity: series mostly up to about 92 µM
# Summary of the method: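 Viability counter screen using VM7Luc4E2 (full-length ER-alpha, four ERE-luciferase). The cells were treated with compounds alongside ICI-182,780 10.0nM for 22hr, and live-cell protease fluorescence was quantified with CellTiter-Fluor.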
# [17] = target: Estrogen receptor beta (Homo sapiens) (UniProt Q92731); experiment: qHTS assay to identify small molecule antagonists of the estrogen receptor beta (ER-beta) signaling pathway (AID 1259378; active = well fitted inhibition curve with a large enough effect in the signal ratio in the repeat runs, not every such curve was filed as active; the % refers to the signal ratio)
# Summary of the method: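 Antagonist mode: compounds added to beta-lactamase reporter HEK293T ER-beta-UAS cells stimulated with E2 (1nM final), 16 hr at 37C. LiveBLAzer B/G FRET substrate, 2 hours room temperature, fluorescence read-out.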
# [18] = qHTS assay to identify small molecule phospholipidosis (PLD) inducers (AID 1259344; active = well fitted curve in the direction sought with a large enough effect; an effect the other way counts as inactive or inconclusive)
# Summary of the method: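 Phospholipidosis is scored by imaging LipidTOX-stained pits in HepG2 cells exposed to compound for 24 h at 37 C; pit counts and integrated intensities per well and per cell serve as outputs.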
# Chain of Estrogen receptor beta (Homo sapiens) (Q92731 whole entry, looked up): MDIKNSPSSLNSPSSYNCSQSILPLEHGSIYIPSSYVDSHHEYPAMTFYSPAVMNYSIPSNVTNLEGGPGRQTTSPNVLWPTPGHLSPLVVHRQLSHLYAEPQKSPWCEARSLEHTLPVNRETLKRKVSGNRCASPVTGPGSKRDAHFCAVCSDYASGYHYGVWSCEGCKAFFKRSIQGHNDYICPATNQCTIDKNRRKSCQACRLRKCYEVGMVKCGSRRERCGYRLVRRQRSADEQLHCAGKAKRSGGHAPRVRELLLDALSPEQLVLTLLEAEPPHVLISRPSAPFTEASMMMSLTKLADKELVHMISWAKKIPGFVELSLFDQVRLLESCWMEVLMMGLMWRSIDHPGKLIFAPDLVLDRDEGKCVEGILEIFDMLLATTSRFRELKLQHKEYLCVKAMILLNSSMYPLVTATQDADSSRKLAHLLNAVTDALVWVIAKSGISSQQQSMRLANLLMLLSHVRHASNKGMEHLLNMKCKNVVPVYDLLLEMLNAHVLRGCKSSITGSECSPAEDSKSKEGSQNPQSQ
# Chain of Estrogen receptor (Homo sapiens) (P03372 whole entry, looked up): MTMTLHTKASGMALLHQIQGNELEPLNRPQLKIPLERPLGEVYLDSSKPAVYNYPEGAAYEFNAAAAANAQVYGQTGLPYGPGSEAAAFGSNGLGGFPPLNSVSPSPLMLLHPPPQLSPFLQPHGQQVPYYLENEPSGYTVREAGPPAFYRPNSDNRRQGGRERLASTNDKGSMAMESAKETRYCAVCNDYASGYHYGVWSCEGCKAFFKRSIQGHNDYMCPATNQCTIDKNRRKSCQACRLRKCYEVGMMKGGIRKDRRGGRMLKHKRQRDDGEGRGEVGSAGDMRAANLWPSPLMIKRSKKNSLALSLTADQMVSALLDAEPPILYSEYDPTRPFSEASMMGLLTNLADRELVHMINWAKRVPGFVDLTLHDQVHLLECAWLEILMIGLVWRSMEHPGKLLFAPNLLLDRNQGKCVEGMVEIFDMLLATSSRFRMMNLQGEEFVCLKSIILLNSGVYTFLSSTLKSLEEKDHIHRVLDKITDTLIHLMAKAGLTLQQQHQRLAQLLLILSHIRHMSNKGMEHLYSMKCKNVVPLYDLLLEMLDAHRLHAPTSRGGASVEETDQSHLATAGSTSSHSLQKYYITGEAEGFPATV
# Chain of Thyrotropin receptor (Homo sapiens) (P16473 whole entry, looked up): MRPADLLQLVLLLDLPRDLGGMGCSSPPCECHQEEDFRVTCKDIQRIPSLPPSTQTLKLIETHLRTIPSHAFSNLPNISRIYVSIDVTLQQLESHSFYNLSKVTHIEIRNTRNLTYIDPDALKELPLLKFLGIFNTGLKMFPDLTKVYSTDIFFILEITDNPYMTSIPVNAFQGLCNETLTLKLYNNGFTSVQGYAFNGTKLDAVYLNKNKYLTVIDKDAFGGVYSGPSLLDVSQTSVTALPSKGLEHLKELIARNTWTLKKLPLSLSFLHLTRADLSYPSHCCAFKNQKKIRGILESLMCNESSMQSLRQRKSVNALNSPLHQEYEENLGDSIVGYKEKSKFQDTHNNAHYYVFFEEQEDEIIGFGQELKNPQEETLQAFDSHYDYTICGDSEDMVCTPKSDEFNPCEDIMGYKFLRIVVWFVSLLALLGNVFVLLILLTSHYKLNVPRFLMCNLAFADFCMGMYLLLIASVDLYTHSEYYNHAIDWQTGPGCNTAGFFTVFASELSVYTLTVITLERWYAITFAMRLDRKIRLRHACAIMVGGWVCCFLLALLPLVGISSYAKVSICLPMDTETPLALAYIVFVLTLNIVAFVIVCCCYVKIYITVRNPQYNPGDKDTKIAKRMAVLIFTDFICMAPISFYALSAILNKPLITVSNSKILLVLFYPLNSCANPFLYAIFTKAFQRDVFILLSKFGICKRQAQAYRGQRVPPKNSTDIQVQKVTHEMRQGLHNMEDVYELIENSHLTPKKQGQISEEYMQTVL
structure (smiles),measurement,setting,value
Cc1nc2ccccc2s1,Potency,[1],inactive
same,Potency,[2],inactive
same,Potency,[3],inactive
same,Potency,[4],inactive
same,Potency,[5],inactive
same,Potency,[6],inactive
same,Potency,[7],inactive
same,Potency,[8],inactive
same,Potency,[9],inactive
same,Potency,[10],inactive
same,Potency,[11],inactive
same,Potency,[12],inactive
same,Potency,[13],inactive
same,outcome,[14],inactive
same,Potency,[15],inactive
same,Potency,[16],inactive
Oc1cc(O)c(Cl)cc1Cl,Potency,[1],inactive
same,Potency,[2],inactive
same,Potency,[3],inactive
same,Potency,[4],inactive
same,Potency,[5],inactive
same,Potency,[6],inactive
same,Potency,[7],inactive
same,Potency,[8],inactive
same,Potency,[9],inactive
same,Potency,[17],inactive
same,Potency,[10],inactive
same,Potency,[11],inactive
same,Potency,[12],inactive
same,Potency,[13],inactive
same,outcome,[14],inactive
same,Potency,[15],inactive
same,Potency,[16],inactive
CCc1nn(CCCN2CCN(c3cccc(Cl)c3)CC2)c(=O)n1CCOc1ccccc1,Potency,[1],26.6 µM (active)
same,Potency,[2],11.9 µM (active)
same,Potency,[3],inactive
same,Potency,[4],inactive
same,Potency,[5],inactive
same,Potency,[6],inactive
same,Potency,[7],inactive
same,Potency,[8],15 µM (active)
same,Potency,[9],inactive
same,Potency,[10],29.8 µM (active)
same,outcome,[14],inactive
same,Potency,[16],29.8 µM (active)
CN1CCN(c2c(F)cc3c(=O)c(C(=O)O)cn4c3c2OCN4C)CC1,"viability change, negative = cytotoxic",[1],0.172% [at 19 µM] (inactive)
same,"activity change, negative = inhibition",[2],2.06% [at 19 µM] (inactive)
same,outcome,[18],inactive
same,"activity change, negative = inhibition",[3],8.76% [at 19 µM] (inactive)
same,"activity change, negative = cytotoxicity",[4],-3.29% [at 19 µM] (inactive)
same,"viability change, negative = cytotoxic",[5],2.32% [at 19 µM] (inactive)
same,"viability change, negative = cytotoxic",[6],-1.18% [at 19 µM] (inactive)
same,"activity change, negative = inhibition",[8],2.85% [at 19 µM] (inactive)
same,activation,[9],-0.625% [at 19 µM] (inactive)
same,"activity, negative = inhibition",[17],2.63% [at 19 µM] (inactive)
same,"activity change, negative = cytotoxicity",[10],0.471% [at 19 µM] (inactive)
same,"activity change, negative = cytotoxicity",[11],3.44% [at 19 µM] (inactive)
same,"activity change, negative = cytotoxicity",[12],-1.98% [at 19 µM] (inactive)
same,activation,[13],-0.999% [at 19 µM] (inactive)
same,cAMP activity change,[14],0.366% [at 18.9 µM] (inactive)
same,"activity change, negative = inhibition",[15],-3.1% [at 19 µM] (inactive)
same,"activity change, negative = cytotoxicity",[16],0.0729% [at 19 µM] (inactive)
CC(=O)CC(c1ccc([N+](=O)[O-])cc1)c1c(O)c2ccccc2oc1=O (stereo not drawn),Potency,[1],inactive
same,Potency,[2],inactive
same,outcome,[18],inactive
same,Potency,[3],inactive
same,Potency,[4],inactive
same,Potency,[5],inactive
same,Potency,[6],inactive
same,Potency,[7],inactive
same,Potency,[10],inactive
same,Potency,[11],inactive
same,Potency,[12],inactive
same,outcome,[14],inactive
same,Potency,[16],inactive
CCCCC(CC)C(=O)OCCOCCOCCOCCOC(=O)C(CC)CCCC (stereo not drawn),Potency,[1],inactive
same,Potency,[2],inactive
same,Potency,[3],inactive
same,Potency,[4],inactive
same,Potency,[5],inactive
same,Potency,[6],inactive
same,Potency,[7],inactive
same,Potency,[8],inactive
same,Potency,[9],inactive
same,Potency,[17],inactive
same,Potency,[10],inactive
same,Potency,[12],inactive
same,Potency,[13],inactive
same,outcome,[14],inactive
same,Potency,[16],inactive
Cc1cc(O)c(C(C)C)cc1Cl,Potency,[1],inactive
same,Potency,[2],inactive
same,outcome,[18],inactive
same,Potency,[3],inactive
same,Potency,[4],inactive
same,Potency,[5],inactive
same,Potency,[6],inactive
same,Potency,[7],inactive
same,Potency,[8],15.4 µM (active) and inactive
same,Potency,[9],inactive
same,Potency,[17],inactive
same,Potency,[10],inactive
same,Potency,[11],inactive
same,Potency,[12],inactive
same,Potency,[13],inactive
same,outcome,[14],inactive
same,Potency,[15],inactive
same,Potency,[16],inactive
CCCCC(=O)O[C@]1(C(=O)CO)CC[C@H]2[C@@H]3CCC4=CC(=O)CC[C@]4(C)[C@H]3[C@@H](O)C[C@@]21C,Potency,[1],inactive
same,Potency,[2],inactive
same,outcome,[18],inactive
same,Potency,[3],inactive
same,Potency,[4],inactive
same,Potency,[5],inactive
same,Potency,[6],inactive
same,Potency,[7],inactive
same,Potency,[8],inactive
same,Potency,[10],inactive
same,Potency,[11],inactive
same,Potency,[12],inactive
same,Potency,[13],inactive
same,outcome,[14],inactive
same,Potency,[16],inactive
